Our source for the inhibition values is PubChem BioAssay AID2806 (Sanford-Burnham Center for Chemical Genomics, 2010).

As a reminder, the inhibition is the drop in the measured response relative to a control, in per cent.

Structures are written as SMILES. Hit rate of the full screen: of about 330,000 compounds, about 660 (0.2%) were called active. The entries come from a sample that favours actives as a whole. A number with no mark means an inactive call.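 Rule for the calls: active = inhibition of at least 40% at 10 µM in the primary screen; inactive = the rest.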

The assay has as its system intestinal alkaline phosphatase [Mus musculus]. The assay is described as follows: mouse intestinal phosphatase enzyme inhibition – biochemical, luminescence, uHTS, primary screen (AID 2806).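 Note: plate controls were DMSO with enzyme for no effect and no enzyme wells for full effect.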 As to conditions: purified mouse IAP, CDP-Star luminescence, 30 min; at 10 µM; active compounds read high.
Consider `COc1ccc(N2C(=O)/C(=C/c3ccco3)C(=O)NC2=S)cc1`, for which the inhibition is 42.1% (active).

Turning to `O=C1NC(=O)N(CCc2ccc(F)cc2)C(=O)/C1=C/C=C/c1ccccc1`, the inhibition was 1.6%. As for `O=Cc1cn(Cc2ccc(F)cc2Cl)c2ccccc12`, the inhibition is -2%. The value for `O=C1NC(=O)N(Cc2ccco2)C(=O)/C1=C\c1ccc(-c2ccc(F)cc2)o1` was 64.1% (active); that for `Oc1ccc2c3c1OC1[C@H](O)CC[C@@]4(O)[C@@H](C2)N(CC2CC2)CC[C@]314` (stereo not given in full) was 1.2%; that for `CNCC(O)c1cc(F)c(OCc2ccccc2)c(OCc2ccccc2)c1F` (stereo not given) was 5.2%.

With `CSc1ccc(C(=O)C2CCCN(Cc3ccn[nH]3)C2)cc1` (stereo not given), the inhibition was -3.6%. With `COc1ccc2c(c1)[C@]13CCCCC1C(C2)N(C)CC3` (stereo not given in full), the inhibition was 0.8%. Under `O=C(O)COc1ccccc1/C=C1\C(=O)NC(=O)N(CCC2=CCCCC2)C1=O` stands 0.6%; under `O=C1NC(=O)N(c2ccccc2)C(=O)/C1=C/c1ccc([N+](=O)[O-])s1`, 26.5%; under `COc1cccc(N2C(=O)NC(=O)/C(=C\c3ccc([N+](=O)[O-])s3)C2=O)c1`, 34.9%. As to `COC(=O)C1=C(c2cc3ccccc3s2)C[C@@H]2CC[C@H]1N2C(=O)NCc1cccc2ccccc12`, the inhibition was 1%. `Cc1cc(C(=O)OCC(=O)Nc2c(F)cccc2F)c(C)n1C1CC1`: the inhibition was 7.2%.

As to `O=C1NC(=O)N(Cc2ccco2)C(=O)/C1=C\c1cccn1CCOc1ccccc1`, the inhibition is 40.7% (active).

Regarding `CC1CCCCN1Cc1cccnc1` (stereo not given), the inhibition is 0.7%.
